Reference: PubChem BioAssay AID588329 (National Center for Advancing Translational Sciences (NCATS), 2011)
Inconclusive results are not listed. Calls of active or inactive are those of the source. Calls come from the whole dose curve; as a rule, active = well fitted inhibition curve with a large enough effect; inconclusive = small, poorly fitted or top-dose-only effect; inactive = flat fitted curve, though single readings scatter.

test system: Trypanosoma brucei 6-phosphofructokinase (PFK); test: Confirmatory Assay to Find Inhibitors of T. brucei phosphofructokinase: ATP-depletion Assay; settings: recombinant T. brucei PFK, Kinase-Glo ATP depletion luminescence; series mostly up to 57.5 µM
Excerpt: Various species of the protozoan family Trypanosomatidae are responsible for a range of serious human diseases in tropical and subtropical areas of the world. […] Many of the disorders caused by trypanosomatids are fatal if left untreated, but most currently used drugs are inefficient and toxic. […] Oxidative metabolism involving the mitochondrial tricarboxylic acid cycle and oxidative phosphorylation are repressed in these parasites, and recent RNA interference (RNAi) experiments have shown that even partial depletion of certain individual glycolytic enzymes can lead to the death of cultured parasites. One such glycolytic enzyme, phosphofructokinase (PFK), catalyzes the formation of fructose-1,6-bisphosphate (F1,6BP) and ADP from fructose-6-phosphate (F6P) and ATP, and in many metabolic circumstances makes an important contribution to the control of flux through the glycolytic pathway. As a specific glycolytic target, PFK is particularly attractive as it catalyzes the first irreversible step in glycolysis, and structural and kinetic studies have shown very substantial and essential differences from corresponding host enzymes, allowing for the discovery of parasite-selective inhibitors. NIH Chemical Genomics Center [NCGC] NIH Molecular Libraries Probe Centers Network [MLPCN] MLPCN Grant: MH092153-01 Assay Submitter (PI): Malcom Walkinshaw, University of Edinburgh
Substrate buffer was dispensed into white, solid 1536-well plates at 3ul/well in 0.1M triethanolamine (TEA) buffer, pH 8.0, containing final concentrations of 5 mM MgCl2, 0.01% Tween20, 0.5 mM fructose-6-phosphate (F6P) and 0.1mM ATP. Then, 23nl of compounds or DMSO were delivered to each well using a pin tool. One ul T. brucei PFK (0.1M TEA, 0.01% Tween20, 0.1% bovine serum albumin (BSA) and 1.25nM PFK, final concentrations) was then dispensed, and plates were incubated at room temperature for 45 min. The luminescent detection reagent, Kinase-Glo Plus (Promega), was then added at 2ul/well and incubated for ten minutes at room temperature. The plates were measured on a ViewLux plate reader for luminescent signal using a clear filter with a one second exposure. The %Activity was determined from the corrected luminescence values. As no specific T. brucei PFK inhibitors have been identified in the literature, 1x (1.25nM) and 0x PFK enzyme controls (untreated) were included to normalize %Activity of identified inhibitors; 0x enzyme values corresponded to 100%Activity (full inhibition), while 1x PFK enzyme values were used to normalize 0% activity (no inhibition). The Kinase-Glo Plus protocol varies from the primary screen in that it measures ATP, rather than ADP, concentration, and thus provides a measure of substrate depletion, rather than of product formation. Concentration-response curves were fitted to the signals arising from the resulting luminescence. The concentration-effect curves were then classified based on curve quality (r2), response magnitude and degree of measured activity, and compounds were subsequently categorized based on their curve class. […] Keywords: T. brucei, phosphofructokinase, PFK, glycolysis, luminescence, MLSMR, MLPCN, NIH Roadmap, qHTS, NCGC

Compound	Potency
Cc1cc(N(C)S(=O)(=O)c2ccc(NC(=O)Cc3ccc(Cl)c(Cl)c3)cc2)no1	2590 nM (active)
Cc1cc(NS(=O)(=O)c2ccc(NC(=O)Cc3ccc(C)c(C)c3)cc2)no1	16300 nM (active)
O=C(Cc1ccc(Cl)c(Cl)c1)Nc1ccc(S(=O)(=O)O)cc1	580 nM (active)
Cc1cc(NS(=O)(=O)c2ccc(NC(=O)Cc3ccc(Cl)c(F)c3)cc2)no1	730 nM (active)
Cc1cc(NS(=O)(=O)c2ccc(C(=O)NCc3ccc(Cl)c(Cl)c3)cc2)no1	2310 nM (active)
Cc1cc(N[S+](=O)([O-])c2ccc3cc(NC(=O)Cc4ccc(Cl)c(Cl)c4)ccc3c2)no1	5170 nM (active)
Cc1cc(NS(=O)(=O)c2ccc(NC(=O)Cc3ccc4ccccc4c3)cc2)no1	5170 nM (active)
Cc1cc(N[S+](=O)([O-])c2ccc(NC(=O)Cc3ccc(Cl)nc3)cc2)no1	18300 nM (active)
O=C(Cc1ccc(Cl)c(Cl)c1)Nc1ccc(S(=O)(=O)Nc2ccon2)cc1	231 nM (active)
Cc1cc(NS(=O)(=O)c2ccc(NC(=O)Cc3ccc(Cl)cc3Cl)cc2)no1	4610 nM (active)
Cc1cc(NS(=O)(=O)c2ccc(N(C)C(=O)Cc3ccc(Cl)c(Cl)c3)cc2)no1	1030 nM (active)
Cc1cc(NS(=O)(=O)Cc2ccc(NC(=O)Cc3ccc(Cl)c(Cl)c3)cc2)no1	2910 nM (active)
Cc1cc(NS(=O)(=O)c2ccc(NC(=O)Cc3ccc(Cl)c(Cl)c3)cc2)on1	366 nM (active)
Cc1cc(NS(=O)(=O)c2ccc(NC(=O)Cc3cccc(Cl)c3)cc2)no1	5170 nM (active)
O=C(Cc1ccc(Cl)c(Cl)c1)Nc1ccc(S(=O)(=O)Nc2ccc(C(=O)O)cc2)cc1	326 nM (active)
Cc1cc(NS(=O)(=O)c2ccc(NC(=O)Cc3ccc(Cl)cc3)cc2)no1	2590 nM (active)

Compound	Potency
O=C(Cc1ccc(Cl)c(Cl)c1)Nc1ccc(S(=O)(=O)Nc2cccc(C(=O)O)c2)cc1	651 nM (active)
CN(C)c1cccc(NS(=O)(=O)c2ccc(NC(=O)Cc3ccc(Cl)c(Cl)c3)cc2)c1	16300 nM (active)
Cc1cc(NS(=O)(=O)c2ccc(NCCc3ccc(Cl)c(Cl)c3)cc2)no1	11600 nM (active)
O=C(Cc1ccc(Cl)c(Cl)c1)Nc1ccc(S(=O)(=O)Nc2cccc(O)c2)cc1	2060 nM (active)
Cc1cc(NS(=O)(=O)c2ccc(NC(=O)Cc3ccc(Cl)c(C(F)(F)F)c3)cc2)no1	651 nM (active)
Cc1cc(NS(=O)(=O)c2ccc(NC(=O)Cc3ccc(Cl)c(Cl)c3)cc2)no1	410 nM (active)
O=C(Cc1ccc(Cl)c(Cl)c1)Nc1ccc(S(=O)(=O)Nc2cncnc2)cc1	651 nM (active)
O=C(Cc1ccc(Cl)c(Cl)c1)Nc1ccc(S(=O)(=O)Nc2ccn[nH]2)cc1	326 nM (active)
COc1ccc(CC(=O)Nc2ccc(S(=O)(=O)Nc3cc(C)on3)cc2)cc1OC	inactive
Cc1cc(NS(=O)(=O)c2ccc(NC(=O)Cc3ccc(Cl)c(Cl)c3)cc2)n(C)n1	1030 nM (active)
Cc1cc(NS(=O)(=O)c2ccc(NC(=O)CCc3ccc(Cl)c(Cl)c3)cc2)no1	16300 nM (active)
Cc1cc(NC(=O)c2ccc(NC(=O)Cc3ccc(Cl)c(Cl)c3)cc2)no1	inactive
O=C(Cc1ccc(Cl)c(Cl)c1)Nc1ccc(S(=O)(=O)Nc2ccccc2)cc1	10300 nM (active)
Cc1cc(NS(=O)(=O)c2ccc(NC(=O)Cc3ccc(C)c(F)c3)cc2)no1	5170 nM (active)
Cc1cc(NS(=O)(=O)c2cccc(NC(=O)Cc3ccc(Cl)c(Cl)c3)c2)no1	16300 nM (active)
